This is part of a sample that, as a whole, favours compounds with a hit. Of some 83,000 tested, about 20% had one in any assay.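 Method: cells in 96-well plates; compound added at one concentration; 48 h incubation; percent growth measured; values under 10 scored active.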 Values without a mark were called inactive. Active and inactive are the calls of the source.

Experiment in all cases: NCI-60 one-dose screen, 48 h (100 = growth as untreated, 0 = no growth, -100 = all killed)
Test [1] deals with HCT-15 colon. Particulars: 10 µM.
Test [2] has as its system HT29 colon. The following applies: 10 µM.
The subject of test [3] is SNB-75 CNS. Particulars: 10 µM.
For test [4], the system named is SNB-19 CNS. Particulars: 10 µM.
Test [5] concerns SK-MEL-5 melanoma. The following applies: 10 µM.
For test [6], the system named is UACC-62 melanoma. The following applies: 10 µM unless noted.
Test [7] relates to SK-MEL-28 melanoma. Particulars: 10 µM.
For test [8], the system named is U251 CNS. The following applies: 10 µM.
Test [9] deals with PC-3 prostate. Particulars: 10 µM.
Test [10] relates to LOX IMVI melanoma. Particulars: 10 µM.

Consider `CC(C)(C)n1nc(C2CC2)c(Br)c1NC(=O)c1ccccc1F`, for which the growth was 93.4% in test [1]; 103% in [2]; 78.4% in test [3]; 107% in [4]; 99.7% in test [5]; 90.7% in test [6]. Besides, in [7], the growth is 100%.
`Cc1cc(C)c(CC(=O)O)c(C)c1`: the growth in test [1] was 100%; in test [2], 99.4%; in [3], 93.2%; in [8], 103%; in test [9] it was 103%; in test [5] it was 101%. The growth in test [6] is 108%; in [7], 124%.
As to `c1csc(-c2cc(-c3cc(-c4cccs4)[nH]n3)n[nH]2)c1`, the growth in [1] is 98.9%; in test [2] it was 106%; in [3], 128%; in test [8], 106%; in test [9], 87.3%; in test [5] it was 99.2%. For the same molecule, the growth was 84.4% in test [6], 87.2% in test [10] and 105% in test [7].
Turning to `NCCC(=O)c1ccc(Cl)cc1`, the growth is 107% in test [1]; 106% in [2]; 96.1% in test [3]; 105% in test [8]; 97.2% in [9]; 99.5% in test [5]. Also, the results for the growth in test [6], in test [10] and in [7] were 112%, 106% and 109%, respectively.
Turning to `Cc1ccc(C)n1-c1ccsc1C(=O)NNC(=O)C(Cl)Cl`, the growth in test [1] is 103%; in test [2], 106%; in [3] it was 104%; in test [8], 107%; in test [9], 88.5%; in test [5], 94.8%. Besides, the growth in test [6] was 93.4%; in [10], 81.7%; in [7], 112%.
For the molecule `O=C(Cc1nc2ccc([N+](=O)[O-])cc2nc1CC(=O)c1cccnc1)c1cccnc1`, the growth is 58.3% in test [1]; 95.8% in test [2]; 4% (active) in test [3]; 37.7% in test [8]; 96.7% in test [9]; 74.5% in test [5]. The growth in test [6] was 69.4%; in test [10], 49.4%; in test [7] it was 80.6%.
As to `CC(=O)Nc1c(C)cc(C)cc1C`, the growth in test [1] was 102%; in test [2], 119%; in test [3] it was 89.2%; in [8] it was 99.3%; in test [9], 103%; in test [5] it was 100%. For the same molecule, the figures for the growth in [6], in [10] and in test [7] were 107%, 96.9% and 112%, respectively.
Consider `Clc1ccc(-c2nnc(-c3cccc4ccccc34)o2)cc1`, for which the growth was 80.1% in test [1]; 89.3% in [2]; 76.8% in test [3]; 90.2% in [8]; 82.4% in test [9]; 93.7% in test [5]. Moreover, the growth in [10] is 84.2%; in test [7], 107%.
As for `CCCCNC(=O)C(=O)NCCCC`, the growth in test [1] was 105%; in [2], 120%; in [3] it was 116%; in test [8] it was 114%; in test [9], 105%; in test [5], 100%. Also, the figures for the growth in [6] and in [7] were 92.6% and 112%, respectively.
Turning to `COC(=O)c1cc(-c2ccc(Cl)c(Cl)c2)[nH]c(=O)c1C#N`, the growth in test [1] was 96.3%; in [2], 107%; in test [3] it was 99.2%; in test [8] it was 97.3%; in test [9], 102%; in test [5], 98.9%. Further, the growth in test [6] is 90.9%; in test [10], 101%; in [7] it was 100%.
For the molecule `CNC(=S)NC(C)(C)C`, the growth in test [1] is 106%; in test [2], 101%; in [3] it was 146%; in test [8], 97%; in test [9], 89.9%; in [5], 93.6%. The growth in test [6] is 94%; in test [10] it was 105%; in test [7], 108%.
For the molecule `c1ccc(/C(=N\N=C(/c2ccccc2)c2cccs2)c2cccs2)cc1`, the growth in test [1] was 92.4%; in [2], 95.4%; in test [3], 89%; in test [8], 103%; in test [9], 99.8%; in test [5], 101%. In addition, the growth was 88.4% in [10] and 108% in test [7].
With `COc1ccccc1NC(=O)C1=C(C)NC(C)=C(C(=O)Nc2ccccc2OC)C1c1cccc([N+](=O)[O-])c1`, the growth was 64.4% in [1]; 75.8% in test [2]; 74.2% in test [3]; 76% in [8]; 41.6% in test [9]; 61.5% in test [5]. For the same molecule, in test [6], the growth was 54.5%.
As for `CCOC(=O)c1cc(/C=C/c2ccc(Cl)cc2Cl)on1`, the growth in [1] was -66.1% (active); in test [2], 1.53% (active); in test [3], 58.9%; in [8], 6.71% (active); in test [9] it was 44%; in test [5], 92.3%. The growth in [6] is 48.7%; in [10], -90.1% (active); in [7], 86.1%.
With `CC1(C)S(=O)(=O)OCCOS1(=O)=O`, the growth in test [1] was 101%; in test [2], 105%; in test [3], 98.7%; in test [8] it was 95%; in [9], 100%; in [5] it was 93.6%. The growth in test [6] is 92.3%; in test [10], 95.2%; in test [7], 112%.
Turning to `COc1ccc(C2OC(N)=C(O)C2=O)cc1OC` (stereo not given), the growth in test [1] is 101%; in [2], 108%; in test [3], 101%; in test [8], 111%; in [9], 97.2%; in test [5] it was 102%. For the same molecule, the growth was 93.7% in [6], 102% in test [10] and 105% in [7].
As for `CSc1[nH]c(=O)ncc1F`, the growth is 100% in test [1]; 112% in [2]; 102% in test [3]; 100% in test [8]; 96.5% in test [9]; 101% in test [5]. For the same molecule, the results for the growth in test [6], in [10] and in test [7] were 92.8%, 95.8% and 111%, respectively.
